# High-throughput results as filed in PubChem.
# tim23-1 inh: growth inhibitors of tim23-1 mutant yeast, primary screen, luminescence, uHTS; S. cerevisiae tim23-1 growth, BacTiter-Glo luminescence, 24 h; inhibition, % at 20 µM; 330,000 compounds, 1.3% hits; AID 463212, 2010;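 active = growth inhibition of the mutant yeast at or above 50%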;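 note: temperature-sensitive mutant grown at 25 °C; plate controls were DMSO-treated mutant yeast for no effect and medium wells lacking yeast for full effect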
# PfHsp90 set2: growth inhibition of PfHsp90-expressing yeast, primary screen, antimalarial PfHsp90 inhibitor project, S. cerevisiae, BacTiter-Glo luminescence, single point, set 2 | BacTiter-Glo ATP, 48 h; yeast lacking PDR1 and PDR3 efflux regulators | inhibition, % at 9.4 µM | 310,000 compounds, 0.32% hits;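 active = every replicate shows inhibition above about 80%, whatever the replicate mean, limit read from the data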;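 note: 0% = DMSO neutral controls and 100% = 20 µM radicicol positive controls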
# SKKanGAS inh: S. pyogenes SKKanGAS growth inhibitors in kanamycin, primary screen, streptokinase expression inhibitor project, SKKanGAS strain, BacTiter-Glo luminescence; AID 1662, 2009; 6 h; inhibition, % at 7.5 µM; 300,000 compounds, 1.3% hits;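 active = mean replicate score, as percent of positive control median, at least 50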;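 note: strain carries kanamycin resistance gene driven by streptokinase promoter and grows in 40 µg/ml kanamycin; loss of luminescence reflects streptokinase promoter inhibition or plain growth inhibition; 0% = median of DMSO wells and 100% = positive control at its reference dose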
# tim10-1 inh: growth inhibitors of tim10-1 mutant yeast, primary screen, luminescence, uHTS | AID 463190, 2010 | S. cerevisiae tim10-1 ts strain growth, BacTiter-Glo, 24 h | 330,000 compounds, 2.2% hits | inhibition, % at 20 µM;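 active = inhibition of at least 40%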;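 note: mutant grown at 25 °C; 0% = DMSO wells with yeast and 100% = wells holding no yeast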
# TIM10 inh: growth inhibitors of isogenic TIM10 control yeast, primary screen, counter-screen for tim10-1 yeast inhibitor project, luminescence, uHTS; S. cerevisiae TIM10 strain growth, BacTiter-Glo luminescence, 24 h; 330,000 compounds, 1.4% hits; inhibition, % at 10 µM;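 active = inhibition of 40% or more at the single tested concentration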;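 note: wild-type TIM10 isogenic control strain grown at permissive 25 °C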
# ATG4B inh: ATG4B protease inhibitors, primary screen, biochemical, fluorescence, uHTS; Cysteine protease ATG4B (Homo sapiens), Q9Y4P1; inhibition, % at 8.33 µM; 340,000 compounds, 0.51% hits; ATG4B cleavage of LC3-PLA2, NBD-HPC fluorescence, 1 h; AID 504462, 2011; in the data active = inhibition above about 40%
# Target sequence (Q9Y4P1 whole entry, looked up): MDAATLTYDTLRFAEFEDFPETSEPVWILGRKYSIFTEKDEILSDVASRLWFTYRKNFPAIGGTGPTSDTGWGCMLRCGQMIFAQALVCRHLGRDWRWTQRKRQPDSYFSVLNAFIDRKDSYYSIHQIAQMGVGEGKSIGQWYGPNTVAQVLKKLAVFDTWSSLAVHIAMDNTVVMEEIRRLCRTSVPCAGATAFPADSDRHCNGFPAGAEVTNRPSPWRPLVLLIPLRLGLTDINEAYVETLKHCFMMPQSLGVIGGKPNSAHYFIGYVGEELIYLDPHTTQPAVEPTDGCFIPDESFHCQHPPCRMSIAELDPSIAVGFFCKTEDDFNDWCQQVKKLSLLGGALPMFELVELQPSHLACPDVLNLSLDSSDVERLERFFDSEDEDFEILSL
# tim10-1 confirm: growth inhibitors of tim10-1 mutant yeast, confirmation, single concentration, luminescence, S. cerevisiae; 7,400 compounds, 56% hits; inhibition, % at 20 µM; AID 463213, 2010; shares compounds with tim10-1 inh; S. cerevisiae tim10-1 ts strain growth, BacTiter-Glo, 24 h;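 active = inhibition of yeast growth at or above a set limit in either of two repeat tests at 20 µM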;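 note: tim10-1 mutant grown at permissive 25 °C to find synthetic lethal compounds; 0% = DMSO yeast wells and 100% = medium wells without yeast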
# Numbers without * were called inactive; u = inconclusive; x = not tested or not shown. Compounds with a hit are over-represented: about 4.7% of the library has one in this group of screens.
SMILES,tim23-1 inh,PfHsp90 set2,SKKanGAS inh,tim10-1 inh,TIM10 inh,ATG4B inh,tim10-1 confirm
COc1ccc(-c2onc(C)c2C)cc1S(=O)(=O)NCCc1ccco1,37,3,0,43*,-14,-2,2
COc1ccccc1C(=O)Oc1cc(N)n(S(=O)(=O)c2ccc(C)cc2)n1,28,-1,0,36,38,14,x
CCOc1cc(-c2cc(-c3ccc(C)cc3)nc(N)c2C#N)ccc1O,22,-17,15,42*,33,-5,26
Cc1ccc(S(=O)(=O)NCC(c2ccco2)S(=O)(=O)c2ccccc2)cc1 (stereo not given),27,x,-12,44*,5,-8,33*
Cc1cccc(N2C(=O)CC(SC(=Nc3ccccc3)Nc3ccccc3)C2=O)c1 (stereo not given),12,4,2,16,16,-9,x
Cn1c(N/N=C/c2cc3ccccc3nc2Cl)nc2ccccc21,30,51,6,42*,21,-10,33*
CC(=O)Nc1ccc(N2S(=O)(=O)c3ccccc3S2(=O)=O)cc1,24,-21,x,41*,24,-5,17
Cc1cc(C)c2nc(NC(=O)c3ccc([N+](=O)[O-])o3)sc2c1,8,-2,2,8,-1,-6,x
O=C(O)C1=CC[C@@H](c2ccc(Cl)cc2)N(S(=O)(=O)c2ccc(Cl)cc2)[C@H]1c1cccc(Cl)c1,9,-7,x,40*,-8,5,13
CC(=O)N1CCOc2ccc(S(=O)(=O)N3CCN(c4cc(C)ccc4C)CC3)cc21,34,8,5,43*,15,4,34*
O=C(CN1CCN(S(=O)(=O)c2ccc(F)cc2)CC1)Nc1ccc(Cl)c(C(F)(F)F)c1,31,12,-8,44*,15,-14,39*
Cc1cc(NC(=O)C(=O)NCc2cccc(Cl)c2)no1,12,0,6,1,18,2,x
COc1cc(/C=N/n2c(C)nc3ccccc3c2=O)ccc1O,12,28,13,9,23,3,x
COc1ccccc1N1CCN(C(=O)c2ccc(CSc3ccccc3)cc2)CC1,40,-12,13,40*,28,11,40*
O=C(CN1CCN(c2ccccn2)CC1)Nc1ccc(Cl)c(C(F)(F)F)c1,34,-22,4,37,3,-8,x
CCN1CCN(S(=O)(=O)c2ccc(OC)cc2)CC1,7,21,-7,5,-5,3,x
CCCOc1ccc(C(=O)NNC(=S)NC(=O)c2cccs2)cc1,21,9,74*,48*,11,2,-10
COc1cc(OC)c(C(=O)OCC(=O)Nc2cc(C)on2)cc1OC,6,7,-5,11,1,1,x
CC(=O)c1cc2c(cc1NC(=O)C1CN(C(C)=O)c3ccccc3O1)OCO2 (stereo not given),18,-6,x,21,9,-12,x
CCOc1ccc(/C=C2\CCc3ccccc3C2=O)cc1,17,12,8,24,20,6,x
COc1ccc(C2=NNC(c3ccco3)=Nc3ccc(F)cc32)cc1,37,-10,3,16,10,1,x
O=C1c2ccccc2S(=O)(=O)c2cc(C(=O)N3CCN(c4ccc(Cl)cn4)CC3)ccc21,47,6,22,44*,20,-9,42*
Cc1nnc(SC2CC(=O)N(c3ccccc3)C2=O)s1 (stereo not given),23,12,-3,47*,18,3,38*
CC1CCN(c2nc(-c3ccccc3)cc(C(F)(F)F)n2)CC1,15,x,u,15,0,-2,x
CCc1ccccc1NC(=O)Nc1ccc(F)cc1F,1,14,0,12,6,9,x
SMILES,tim23-1 inh,PfHsp90 set2,SKKanGAS inh,tim10-1 inh,TIM10 inh,ATG4B inh,tim10-1 confirm
O=[N+]([O-])c1cccnc1NCCNc1ncc(C(F)(F)F)cc1Cl,38,0,26,41*,16,-3,22
Nc1cc(S(=O)(=O)C(F)(F)F)ccc1C(=O)O,-1,-5,0,-11,-20,8,x
O=C(CSc1nc(N2CCCCC2)nc(N2CCCCC2)n1)c1ccccc1,23,8,-7,14,-11,-3,x
O=C(Cc1ccccc1)N/N=C/c1ccc2cccc(O)c2n1,48,0,-6,47*,20,-1,34*
c1ccc(OCCCc2nc(-c3ccncc3)no2)cc1,-7,30,5,8,3,-11,x
Cc1ccnc(NC(=O)C2CCCN(c3ncnc4c3nc3n4CCCCC3)C2)c1 (stereo not given),33,-8,10,45*,22,4,17
Cc1cc(C)nc(Sc2ccc([N+](=O)[O-])cc2[N+](=O)[O-])n1,43,-27,1,47*,9,-4,30*
CCOC(=O)c1c(C)[nH]c2cc(Br)c(O)cc12,27,x,-4,23,25,-13,x
CC(C)(C)C1CCc2c(C(=O)NNC(=O)/C=C/C(=O)O)csc2C1 (stereo not given),-2,5,25,3,10,0,x
O=C1N/C(=N/c2ccccn2)SC1Cc1ccccc1 (stereo not given),3,-25,9,14,13,-1,x
Cc1ccc(S(=O)(=O)N(C)C)cc1NC(=S)N(CCC#N)Cc1cccnc1,3,-2,0,-6,1,-12,x
O=C(Nc1ccc(N2CCOCC2)c(Cl)c1)c1cc(F)c(F)cc1Cl,5,21,-7,23,16,-1,x
CCOc1ccc(OCCC(=O)OCC(=O)Nc2cc(OCC)c(N3CCOCC3)cc2OCC)cc1,49,8,-1,46*,28,3,31
Cc1ccc(C(c2c(C)[nH][nH]c2=O)c2c(C)[nH][nH]c2=O)cc1,20,8,-7,42*,11,2,30
